Test results from PubChem BioAssay (NCATS).
Records with an inconclusive call do not appear. Entries that show only a call come without a potency. Calls of active or inactive are those of the source. Calls come from the whole dose curve; as a rule, active = well fitted cell-killing curve with a large enough effect; inconclusive = small, poorly fitted or top-dose-only effect, or effect the other way; inactive = no such curve, though single readings can be large or run the other way.
Potency is the fitted concentration of half-maximal effect.

Assay: Viability qHTS for spleen associated tyrosine kinase inhibitor (SYKi) naive MV4-11 cells (AID 1963823); note: nearly all actives have a fitted effect of over 40% in size
Details: MV4-11 AML viability, CellTiter-Glo luminescence, 72 h; series mostly up to 45 µM
Outline: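 Read-out: CellTiter-Glo luminescence. Exposure: 72 hr, 37 C, 5% CO2, 95% humidity. Cells: MV4-11 without SYK inhibitor history, 500/well, qHTS format.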
For `C[C@@H]1O[C@@H](O[C@H]2[C@H](OC(=O)[C@]34CCC(C)(C)C[C@H]3C3=CCC5[C@@]6(C)CC[C@H](O[C@@H]7O[C@H](CO[C@@H]8OC[C@H](O)[C@H](O)[C@H]8O)[C@@H](O)[C@H](O)[C@H]7O)C(C)(C)C6CC[C@@]5(C)[C@]3(C)C[C@H]4O)OC[C@@H](O)[C@@H]2O)[C@H](O)[C@H](O)[C@H]1O[C@@H]1OC[C@H](O)[C@H](O[C@@H]2OC[C@@H](O)[C@H](O)[C@H]2O)[C@H]1O` (stereo partly drawn), the viability (% of control) was 84.1% [at 9.25 µM] (inactive).
For `CC(=O)C1=C(C)N(c2cccc(C(F)(F)F)c2)C(=O)N[C@H]1c1ccc(C#N)nc1`, the viability (% of control) was 83.3% [at 9.25 µM] (inactive).
With `COc1cc(/C=C/C(=O)OC2CC(C)=C(C(=O)O)/C2=C/CO[C@@H]2O[C@H](CO)[C@@H](O)[C@H](O)[C@H]2O)ccc1O` (stereo partly drawn) the Potency was “inactive”.
With `C/C=C(\C)C(=O)OCC1OC(OC2OC(COC(=O)/C(C)=C/C)C(OC3OC(CO)C(OC(=O)/C(C)=C/C)C(OC(=O)/C(C)=C/C)C3O)C(O)C2O)C(O)C(O)C1OC1OC(CO)C(OC(=O)/C(C)=C/C)C(OC(=O)/C(C)=C/C)C1O` (stereo not drawn) the viability (% of control) was 65% [at 9.25 µM] (inactive).
For `C/C=C/c1ccc(O[C@@H]2O[C@H](CO)[C@@H](O)[C@H](O)[C@H]2O)c(OC)c1`, the Potency was “inactive”.
In the case of `O=C(NCCO)c1cccc(-c2cc(Nc3ccc(OC(F)(F)F)cc3)ncn2)c1`, the Potency was 6.51 µM (active).
With `CCC(C)n1cc(C)c2c(C(=O)NCc3c(C)cc(C)[nH]c3=O)cc(-c3ccc(N4CCNCC4)nc3)cc21` (stereo not drawn) the Potency was 13 µM (active).
For `CSCC[C@H](NC(=O)[C@H](CCSC)NC(=O)CNC(=O)[C@H](Cc1ccc(O)cc1)NC(=O)[C@H](Cc1ccccc1)NC(=O)[C@H](CCCN=C(N)N)NC(=O)[C@H](CC(=O)O)NC(=O)[C@@H]1CCCN1C(=O)[C@H](CC(=O)O)NC(=O)[C@@H]1CCCN1C(=O)[C@@H]1CCCN1C(=O)[C@@H](N)CC(=O)O)C(N)=O`, the Potency was “inactive”.
For `CC[C@H](/C=C/[C@@H](C)[C@H]1CC[C@H]2[C@@H]3CC=C4C[C@@H](O)CC[C@]4(C)[C@H]3CC[C@]12C)C(C)C`, the viability (% of control) was 82.1% [at 4.97 µM] (inactive).
In the case of `CSc1nc(N)cc(Oc2ccc(-c3nc(Nc4cccc(C(F)(F)F)c4)n[nH]3)cc2)n1`, the Potency was 1.16 µM (active).
For `C=C1[C@@H]2CC[C@@]3(C)[C@H](c4ccoc4)OC(=O)C[C@]13O[C@H]1CC(=O)C(C)(C)[C@H](C(O)C(=O)OC)[C@]12C` (stereo partly drawn), the Potency was “inactive”.
For `CC(O)CO[C@@H]1O[C@H](CO)[C@@H](O)[C@H](O)[C@H]1O` (stereo partly drawn), the Potency was “inactive”.
With `COc1c2ccoc2cc2oc(CO[C@@H]3O[C@H](CO)[C@@H](O)[C@H](O)[C@H]3O)cc(=O)c12` the Potency was “inactive”.
For `Cc1ccc(C(=O)N(CCCN)C(c2oc3cc(Cl)ccc3c(=O)c2Cc2ccccc2)C(C)C)cc1` (stereo not drawn), the Potency was “inactive”.
For `COc1cc(C(=O)OCCCN2CCCN(CCCOC(=O)c3cc(OC)c(OC)c(OC)c3)CC2)cc(OC)c1OC`, the Potency was 21.1 µM (active).

Assay: Viability qHTS for spleen associated tyrosine kinase inhibitor (SYKi) drug resistant MV4-11 cells (AID 1963824); note: nearly all actives have a fitted effect of over 35% in size
Details: SYKi-resistant MV4-11 viability, CellTiter-Glo, 72 h; series mostly up to 45 µM
Outline: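 CellTiter-Glo luminescence, read 10 min after reagent addition, reports viability after a 72 hr compound exposure. Cells are an MV4-11 line made resistant to SYK inhibition, seeded at 500 per well onto compound-containing plates.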
For `C=C1CC23CC1CCC2C12OC(=O)C(C)(C(O)C(O)C1O)C2C3C(=O)O` (stereo not drawn), the Potency was “inactive”.
For `C[C@@H]1O[C@@H](O[C@H]2[C@H](O[C@H]3[C@H](O)[C@@H](C(=O)O)O[C@@H](O[C@H]4CC[C@@]5(C)C(CC[C@]6(C)C5CC[C@]57OC[C@@]8(CCC(C)(C)CC85)[C@H](O)C[C@]76C)C4(C)C)[C@@H]3O[C@@H]3O[C@H](CO)[C@@H](O[C@@H]4OC[C@@H](O)[C@H](O)[C@H]4O)[C@H](O)[C@H]3O)O[C@H](CO)[C@H](O)[C@@H]2O)[C@H](O)[C@H](O)[C@H]1O` (stereo partly drawn), the viability, % of control was 94.7% [at 9.25 µM] (inactive).
In the case of `C=C[C@H]1[C@H](O[C@@H]2O[C@H](CO)[C@@H](O)[C@H](O)[C@H]2O)OC=C(C(=O)OC)[C@H]1CCOC(=O)c1cc(O)c(O)c(O)c1`, the Potency was “inactive”.
For `NS(=O)(=O)c1ccc(N=Nc2c(O)[nH]c3ccc(Br)cc23)cc1`, the Potency was 1.03 µM (active).
For `C/C=C1\[C@H](O[C@@H]2O[C@H](CO)[C@@H](O)[C@H](O)[C@H]2O)OC=C(C(=O)O)[C@H]1CC(=O)OCCc1ccc(O)cc1`, the Potency was “inactive”.
For `CC(C)C[C@@H](N)C(=O)N[C@H]1C(=O)N[C@@H](CC(N)=O)C(=O)N[C@H]2C(=O)N[C@H]3C(=O)N[C@H](C(=O)N[C@H](C(=O)O)c4cc(O)cc(O)c4-c4cc3ccc4O)[C@H](O)c3ccc(c(Cl)c3)Oc3cc2cc(c3O[C@@H]2O[C@H](CO)[C@@H](O)[C@H](O)[C@H]2O[C@H]2C[C@](C)(N)[C@H](O)[C@H](C)O2)Oc2ccc(cc2Cl)[C@H]1O`, the Potency was “inactive”.
In the case of `CCC1C(=O)N(C)c2cnc(Nc3ccc(C(=O)NC4CCC(N5CCN(CC6CC6)CC5)CC4)cc3OC)nc2N1C(C)C` (stereo not drawn), the Potency was 0.0116 µM (active).
For `CC(=O)NCCNc1cc(Cl)nn2c(-c3cccc(S(=O)(=O)N(C)C)c3)c(C)nc12`, the Potency was 1.64 µM (active).
For `CNC(=O)[C@@H](c1ccccc1)N1CCc2cc(OC)c(OC)cc2[C@@H]1CCc1ccc(C(F)(F)F)cc1`, the Potency was 20.6 µM (active).
For `CC(NC(=O)CC(=O)O)C(=O)Nc1ccccc1C(N)=O` (stereo not drawn), the Potency was “inactive”.
With `COc1cc(C(CO)C(OC2OC(CO)C(O)C(O)C2O)c2ccc(O)c(OC)c2)ccc1O` (stereo not drawn) the Potency was “inactive”.
With `C=C1[C@@H](OC(C)=O)CC[C@@]2(C)[C@@H](OC(C)=O)[C@H](OC(C)=O)C3=C(C)C[C@H](OC(=O)C(C)CC)[C@@H]([C@@H](OC(C)=O)[C@H]12)C3(C)C` (stereo partly drawn) the Potency was 1.22 µM (active).
In the case of `CC1CCC2C(C)(C)CC(C)(CO)C2(O)C1C(=O)O` (stereo not drawn), the Potency was “inactive”.
For `O=C(O)/C=C/c1ccc(O)c(O[C@@H]2O[C@H](CO)[C@@H](O)[C@H](O)[C@H]2O)c1`, the Potency was “inactive”.
For `Cc1cn(C2C[C@H](O)[C@@H](CO)O2)c(=O)[nH]c1=O` (stereo partly drawn), the Potency was “inactive”.
In the case of `CC1(C)C2CC(OC3OC(COC4OCC(O)(CO)C4O)C(O)C(O)C3O)C1(C)CC2O` (stereo not drawn), the Potency was “inactive”.
In the case of `C=C1[C@H]2[C@H](O[C@@H]3O[C@H](COC(=O)/C=C/c4cc(OC)c(O)c(OC)c4)[C@@H](O)[C@H](O)[C@H]3O)OC=C(C(=O)O)[C@H]2C[C@@H]1O`, the Potency was “inactive”.
In the case of `CC(C)CC(=O)O[C@@H]1OC=C(CO[C@@H]2O[C@H](CO)[C@@H](O)[C@H](O)[C@H]2O)[C@H]2[C@@H]3O[C@H]3[C@@](O)(CO)[C@@H]12`, the Potency was “inactive”.
With `CC1(C)CCC2(CC1)N[C@@H](C(=O)N[C@@H]1CC[C@@H](C(N)=O)OC1)[C@H](c1ccnc(Cl)c1F)[C@]21C(=O)Nc2cc(Cl)ccc21` the Potency was 5.68 µM (active).
In the case of `CC(=O)O[C@H]1C[C@@]2(C)[C@@H](C[C@@H](O)[C@H]3[C@@]4(C)CC[C@@H](O)[C@@H](C)[C@@H]4CC[C@@]32C)/C1=C(\CCC=C(C)C)C(=O)O`, the Potency was “inactive”.
For `CC1(C)CC[C@]2(C(=O)O)CC[C@]3(C)C(=CCC4[C@@]5(C)CC[C@H](O[C@@H]6O[C@H](CO)[C@@H](O)[C@H](O)[C@H]6O[C@@H]6O[C@H](CO)[C@@H](O)[C@H](O)[C@H]6O)[C@@](C)(CO)C5CC[C@]43C)[C@@H]2C1` (stereo partly drawn), the Potency was “inactive”.
With `CC/C=C\CCO[C@@H]1O[C@H](CO[C@@H]2OC[C@H](O)[C@H](O)[C@H]2O)[C@@H](O)[C@H](O)[C@H]1O` the Potency was “inactive”.
In the case of `O=C1c2c(O[C@@H]3O[C@H](CO)[C@@H](O)[C@H](O)[C@H]3O)cc(O)cc2OC1(O)Cc1ccc(O)cc1` (stereo partly drawn), the Potency was 3.17 µM (active).
With `CN1C/C=C/CCOc2cccc(c2)-c2ccnc(n2)Nc2cccc(c2)C1` the Potency was 0.206 µM (active).
With `C[C@@H]1O[C@@H](O[C@H]2[C@H](OC(=O)[C@]34CCC(C)(C)C[C@H]3C3=CCC5[C@@]6(C)CC[C@H](O[C@@H]7O[C@H](CO[C@@H]8OC[C@H](O)[C@H](O)[C@H]8O)[C@@H](O)[C@H](O)[C@H]7O)C(C)(C)C6CC[C@@]5(C)[C@]3(C)C[C@H]4O)OC[C@@H](O)[C@@H]2O)[C@H](O)[C@H](O)[C@H]1O[C@@H]1OC[C@H](O)[C@H](O[C@@H]2OC[C@@H](O)[C@H](O)[C@H]2O)[C@H]1O` (stereo partly drawn) the viability, % of control was 84.6% [at 9.25 µM] (inactive).
In the case of `CC(=O)C1=C(C)N(c2cccc(C(F)(F)F)c2)C(=O)N[C@H]1c1ccc(C#N)nc1`, the viability, % of control was 87% [at 9.25 µM] (inactive).
With `COc1cc(/C=C/C(=O)OC2CC(C)=C(C(=O)O)/C2=C/CO[C@@H]2O[C@H](CO)[C@@H](O)[C@H](O)[C@H]2O)ccc1O` (stereo partly drawn) the Potency was “inactive”.
In the case of `C/C=C(\C)C(=O)OCC1OC(OC2OC(COC(=O)/C(C)=C/C)C(OC3OC(CO)C(OC(=O)/C(C)=C/C)C(OC(=O)/C(C)=C/C)C3O)C(O)C2O)C(O)C(O)C1OC1OC(CO)C(OC(=O)/C(C)=C/C)C(OC(=O)/C(C)=C/C)C1O` (stereo not drawn), the viability, % of control was 58.7% [at 9.25 µM] (inactive).
For `C/C=C/c1ccc(O[C@@H]2O[C@H](CO)[C@@H](O)[C@H](O)[C@H]2O)c(OC)c1`, the Potency was “inactive”.
With `O=C(NCCO)c1cccc(-c2cc(Nc3ccc(OC(F)(F)F)cc3)ncn2)c1` the Potency was 5.8 µM (active).
With `CCC(C)n1cc(C)c2c(C(=O)NCc3c(C)cc(C)[nH]c3=O)cc(-c3ccc(N4CCNCC4)nc3)cc21` (stereo not drawn) the Potency was 18.4 µM (active).
For `CSCC[C@H](NC(=O)[C@H](CCSC)NC(=O)CNC(=O)[C@H](Cc1ccc(O)cc1)NC(=O)[C@H](Cc1ccccc1)NC(=O)[C@H](CCCN=C(N)N)NC(=O)[C@H](CC(=O)O)NC(=O)[C@@H]1CCCN1C(=O)[C@H](CC(=O)O)NC(=O)[C@@H]1CCCN1C(=O)[C@@H]1CCCN1C(=O)[C@@H](N)CC(=O)O)C(N)=O`, the Potency was “inactive”.
With `CC[C@H](/C=C/[C@@H](C)[C@H]1CC[C@H]2[C@@H]3CC=C4C[C@@H](O)CC[C@]4(C)[C@H]3CC[C@]12C)C(C)C` the viability, % of control was 108% [at 4.97 µM] (inactive).
